Laboratory results: ChEMBL document CHEMBL3988442, “University of Dundee, Small-Polar-MMV Screening Library” (2021)
For some assays here: Results with a measured potency or affinity are listed apart.

Assays:
Parameters in all cases: scale not given: direction of the effect not stated beside the values
[1] = target: Protein translocase subunit SecA (Escherichia coli (strain K12)) (UniProt P10408); experiment: Assay to Identify E. coli SecA ATPase Inhibitors; format: functional; conditions: 30 µM
Sequence of Protein translocase subunit SecA (Escherichia coli (strain K12)) (P10408 whole entry): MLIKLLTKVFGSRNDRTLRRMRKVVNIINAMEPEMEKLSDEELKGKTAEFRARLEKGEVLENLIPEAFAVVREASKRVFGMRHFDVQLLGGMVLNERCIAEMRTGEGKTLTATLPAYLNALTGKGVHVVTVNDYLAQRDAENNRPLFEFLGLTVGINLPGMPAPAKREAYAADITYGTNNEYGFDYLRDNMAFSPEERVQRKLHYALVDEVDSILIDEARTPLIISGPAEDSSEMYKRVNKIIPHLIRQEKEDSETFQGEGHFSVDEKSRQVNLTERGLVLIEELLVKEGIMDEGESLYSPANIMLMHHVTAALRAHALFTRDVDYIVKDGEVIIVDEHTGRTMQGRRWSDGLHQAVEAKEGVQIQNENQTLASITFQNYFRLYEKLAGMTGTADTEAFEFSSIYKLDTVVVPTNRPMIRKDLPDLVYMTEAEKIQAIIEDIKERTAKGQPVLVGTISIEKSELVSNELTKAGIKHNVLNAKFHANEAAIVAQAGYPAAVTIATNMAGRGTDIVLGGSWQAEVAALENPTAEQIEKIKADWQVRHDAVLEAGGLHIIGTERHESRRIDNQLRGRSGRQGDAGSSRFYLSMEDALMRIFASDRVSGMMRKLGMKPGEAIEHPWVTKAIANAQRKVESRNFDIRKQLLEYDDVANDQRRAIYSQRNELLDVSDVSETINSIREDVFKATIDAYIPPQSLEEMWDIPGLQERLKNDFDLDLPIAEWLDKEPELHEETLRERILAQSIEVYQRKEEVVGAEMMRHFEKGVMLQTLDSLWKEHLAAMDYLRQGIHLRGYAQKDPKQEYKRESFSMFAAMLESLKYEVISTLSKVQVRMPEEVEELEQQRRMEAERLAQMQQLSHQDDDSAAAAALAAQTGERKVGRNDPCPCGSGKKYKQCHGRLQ

[2] = target: T1, Ubiquitin-activating enzyme e1, putative (Leishmania donovani (strain BPK282A1)) (UniProt E9BSI1); experiment: Leishmania donovani Ubiquitin Activating Enzyme (LdE1); format: functional; conditions: 30 µM
T1 sequence (whole entry): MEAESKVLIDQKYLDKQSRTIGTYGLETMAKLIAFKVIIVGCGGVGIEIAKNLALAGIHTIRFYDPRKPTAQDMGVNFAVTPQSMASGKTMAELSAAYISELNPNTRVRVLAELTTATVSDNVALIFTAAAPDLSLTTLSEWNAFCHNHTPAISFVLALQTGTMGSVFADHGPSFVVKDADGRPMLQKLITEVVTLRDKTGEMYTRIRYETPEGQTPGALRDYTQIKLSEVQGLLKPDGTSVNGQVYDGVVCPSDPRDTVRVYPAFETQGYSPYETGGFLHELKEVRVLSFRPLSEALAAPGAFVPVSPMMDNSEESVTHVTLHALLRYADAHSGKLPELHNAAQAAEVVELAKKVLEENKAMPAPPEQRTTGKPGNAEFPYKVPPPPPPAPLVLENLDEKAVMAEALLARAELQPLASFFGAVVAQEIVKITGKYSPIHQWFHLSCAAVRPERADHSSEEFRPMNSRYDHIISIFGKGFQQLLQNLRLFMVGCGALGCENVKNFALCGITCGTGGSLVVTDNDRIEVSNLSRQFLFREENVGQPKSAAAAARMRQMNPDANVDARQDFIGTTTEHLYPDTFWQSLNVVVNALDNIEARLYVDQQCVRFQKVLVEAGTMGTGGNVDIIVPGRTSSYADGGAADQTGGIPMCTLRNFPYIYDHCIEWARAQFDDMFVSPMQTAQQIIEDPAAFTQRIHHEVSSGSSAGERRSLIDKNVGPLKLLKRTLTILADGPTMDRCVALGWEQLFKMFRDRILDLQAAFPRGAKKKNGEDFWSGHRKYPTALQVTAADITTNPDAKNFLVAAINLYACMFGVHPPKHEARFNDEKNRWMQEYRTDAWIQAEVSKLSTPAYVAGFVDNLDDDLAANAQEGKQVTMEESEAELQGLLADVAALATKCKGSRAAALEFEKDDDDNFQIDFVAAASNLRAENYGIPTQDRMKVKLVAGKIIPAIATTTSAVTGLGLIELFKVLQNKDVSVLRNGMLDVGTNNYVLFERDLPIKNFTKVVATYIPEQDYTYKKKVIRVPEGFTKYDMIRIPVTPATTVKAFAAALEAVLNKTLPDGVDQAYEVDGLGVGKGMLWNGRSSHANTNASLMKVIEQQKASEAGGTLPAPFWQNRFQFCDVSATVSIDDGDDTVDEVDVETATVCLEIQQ

[3] = target: AMP-activated protein kinase, AMPK (Homo sapiens) (UniProt P54646+O43741+P54619+Q9UGJ0+Q9Y478+Q13131+Q9UGI9); experiment: AMP-dependent Kinase enzyme assay. An in vitro enzyme assay that detects ADP turnover that is directly proportional to AMPK activity. This uses naive AMPK that is activated during the assay with MK-8722; format: functional; conditions: 30 µM
[4] = target: Sialic acid-binding Ig-like lectin 9 (Homo sapiens) (UniProt Q9Y336); experiment: Hs-Siglec9 ALPHAscreen SOP 20170721; conditions: 10 µM
Sequence of Sialic acid-binding Ig-like lectin 9 (Homo sapiens) (Q9Y336 whole entry): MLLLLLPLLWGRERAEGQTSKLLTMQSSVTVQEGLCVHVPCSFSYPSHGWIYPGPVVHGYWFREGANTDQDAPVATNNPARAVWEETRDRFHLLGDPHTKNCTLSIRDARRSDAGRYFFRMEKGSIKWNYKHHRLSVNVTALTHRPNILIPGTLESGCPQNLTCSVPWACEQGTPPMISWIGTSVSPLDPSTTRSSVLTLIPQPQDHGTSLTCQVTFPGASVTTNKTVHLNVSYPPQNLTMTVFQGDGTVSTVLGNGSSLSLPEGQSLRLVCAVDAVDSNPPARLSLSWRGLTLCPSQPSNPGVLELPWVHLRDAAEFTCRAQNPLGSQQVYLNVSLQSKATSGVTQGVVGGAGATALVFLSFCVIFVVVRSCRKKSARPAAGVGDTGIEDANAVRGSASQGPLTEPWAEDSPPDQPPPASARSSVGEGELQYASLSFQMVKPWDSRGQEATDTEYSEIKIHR

Trypanosoma cruzi = experiment: Trypanosoma cruzi phosphomannomutase and mannose-1-phosphate guanylyltransferase assay; format: functional; conditions: 10 µM
[5] = target: T2, Arginase-2, mitochondrial (Homo sapiens) (UniProt P78540); experiment: in vitro enzyme assay to detect the production of urea directly proportional to the activity of Arginase II; format: functional; conditions: 33.3 µM; note: in the data most compounds retested in dose-response had high values
T2 sequence (whole entry): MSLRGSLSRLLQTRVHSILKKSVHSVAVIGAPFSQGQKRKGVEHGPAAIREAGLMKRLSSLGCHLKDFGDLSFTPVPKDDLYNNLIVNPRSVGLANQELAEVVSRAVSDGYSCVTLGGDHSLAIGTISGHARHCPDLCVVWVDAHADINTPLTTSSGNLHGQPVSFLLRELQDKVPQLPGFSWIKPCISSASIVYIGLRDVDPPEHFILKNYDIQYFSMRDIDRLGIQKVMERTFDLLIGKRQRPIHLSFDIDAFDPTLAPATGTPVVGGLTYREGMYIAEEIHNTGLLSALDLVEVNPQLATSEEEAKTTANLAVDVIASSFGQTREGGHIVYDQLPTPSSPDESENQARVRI

[6] = target: T3, Proteasome subunit beta (Trypanosoma cruzi) (UniProt O96673); experiment: Trypanosoma cruzi proteasome chymotrypsin-like activity (TcProtChymo) assay.; note: in the data most compounds retested in dose-response had high values; format: functional; conditions: 9.37 µM
T3 sequence (whole entry): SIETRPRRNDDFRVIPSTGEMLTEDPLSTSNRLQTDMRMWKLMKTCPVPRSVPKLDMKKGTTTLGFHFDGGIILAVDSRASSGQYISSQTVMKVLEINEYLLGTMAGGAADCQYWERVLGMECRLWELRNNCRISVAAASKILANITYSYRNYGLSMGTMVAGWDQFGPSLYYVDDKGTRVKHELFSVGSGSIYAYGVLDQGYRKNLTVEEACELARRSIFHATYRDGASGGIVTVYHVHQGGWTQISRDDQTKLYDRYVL

Homo sapiens = species: Homo sapiens; experiment: To identify inhibition of the IFN signalling (Jak-Stat) pathway via expression of an eGFP reporter gene under the control of an IFN-stimulated response element (ISRE) containing MxA promoter.; format: functional; conditions: 30 µM
[7] = target: T4, Tyrosyl-tRNA synthetase, putative (Trypanosoma cruzi (strain CL Brener)) (UniProt Q4DSP6); experiment: Trypanosoma cruzi tyrosyl tRNA synthetase (TcYRS) _High Tyrosine SOP; format: functional; conditions: 30 µM; note: in the data most compounds retested in dose-response had high values
T4 sequence (whole entry): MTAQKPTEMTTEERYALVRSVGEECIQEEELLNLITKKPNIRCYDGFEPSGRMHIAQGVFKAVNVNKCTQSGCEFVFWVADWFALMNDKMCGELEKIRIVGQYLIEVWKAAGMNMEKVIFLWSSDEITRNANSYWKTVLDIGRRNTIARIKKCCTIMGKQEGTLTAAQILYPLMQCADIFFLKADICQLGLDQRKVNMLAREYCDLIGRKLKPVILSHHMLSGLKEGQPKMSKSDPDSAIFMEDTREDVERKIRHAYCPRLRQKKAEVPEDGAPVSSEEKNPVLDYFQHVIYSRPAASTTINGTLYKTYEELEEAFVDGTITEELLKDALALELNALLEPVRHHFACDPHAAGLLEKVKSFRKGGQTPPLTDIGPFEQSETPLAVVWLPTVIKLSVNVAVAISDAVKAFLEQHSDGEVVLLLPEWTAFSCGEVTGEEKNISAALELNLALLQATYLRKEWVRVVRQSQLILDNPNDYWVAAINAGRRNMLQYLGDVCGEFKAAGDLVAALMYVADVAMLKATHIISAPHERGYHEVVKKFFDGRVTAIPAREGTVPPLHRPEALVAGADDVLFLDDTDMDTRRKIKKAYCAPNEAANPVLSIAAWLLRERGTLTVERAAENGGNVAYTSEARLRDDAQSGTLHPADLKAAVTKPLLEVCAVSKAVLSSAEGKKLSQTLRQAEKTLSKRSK

[8] = target: T4, Tyrosyl-tRNA synthetase, putative (Trypanosoma cruzi (strain CL Brener)); experiment: Trypanosoma cruzi tyrosyl tRNA synthetase (TcYRS) SOP; format: functional; conditions: 30 µM
[9] = target: Chromo domain-containing protein 1 (Saccharomyces cerevisiae (strain ATCC 204508 / S288c) (Baker's yeast)) (UniProt P32657); experiment: ScCHD-1 Enzyme Inhibition Assay; format: functional; conditions: 30 µM; note: in the data most compounds retested in dose-response had high values
Sequence of Chromo domain-containing protein 1 (Saccharomyces cerevisiae (strain ATCC 204508 / S288c) (Baker's yeast)) (P32657 whole entry, the tested form may be a part): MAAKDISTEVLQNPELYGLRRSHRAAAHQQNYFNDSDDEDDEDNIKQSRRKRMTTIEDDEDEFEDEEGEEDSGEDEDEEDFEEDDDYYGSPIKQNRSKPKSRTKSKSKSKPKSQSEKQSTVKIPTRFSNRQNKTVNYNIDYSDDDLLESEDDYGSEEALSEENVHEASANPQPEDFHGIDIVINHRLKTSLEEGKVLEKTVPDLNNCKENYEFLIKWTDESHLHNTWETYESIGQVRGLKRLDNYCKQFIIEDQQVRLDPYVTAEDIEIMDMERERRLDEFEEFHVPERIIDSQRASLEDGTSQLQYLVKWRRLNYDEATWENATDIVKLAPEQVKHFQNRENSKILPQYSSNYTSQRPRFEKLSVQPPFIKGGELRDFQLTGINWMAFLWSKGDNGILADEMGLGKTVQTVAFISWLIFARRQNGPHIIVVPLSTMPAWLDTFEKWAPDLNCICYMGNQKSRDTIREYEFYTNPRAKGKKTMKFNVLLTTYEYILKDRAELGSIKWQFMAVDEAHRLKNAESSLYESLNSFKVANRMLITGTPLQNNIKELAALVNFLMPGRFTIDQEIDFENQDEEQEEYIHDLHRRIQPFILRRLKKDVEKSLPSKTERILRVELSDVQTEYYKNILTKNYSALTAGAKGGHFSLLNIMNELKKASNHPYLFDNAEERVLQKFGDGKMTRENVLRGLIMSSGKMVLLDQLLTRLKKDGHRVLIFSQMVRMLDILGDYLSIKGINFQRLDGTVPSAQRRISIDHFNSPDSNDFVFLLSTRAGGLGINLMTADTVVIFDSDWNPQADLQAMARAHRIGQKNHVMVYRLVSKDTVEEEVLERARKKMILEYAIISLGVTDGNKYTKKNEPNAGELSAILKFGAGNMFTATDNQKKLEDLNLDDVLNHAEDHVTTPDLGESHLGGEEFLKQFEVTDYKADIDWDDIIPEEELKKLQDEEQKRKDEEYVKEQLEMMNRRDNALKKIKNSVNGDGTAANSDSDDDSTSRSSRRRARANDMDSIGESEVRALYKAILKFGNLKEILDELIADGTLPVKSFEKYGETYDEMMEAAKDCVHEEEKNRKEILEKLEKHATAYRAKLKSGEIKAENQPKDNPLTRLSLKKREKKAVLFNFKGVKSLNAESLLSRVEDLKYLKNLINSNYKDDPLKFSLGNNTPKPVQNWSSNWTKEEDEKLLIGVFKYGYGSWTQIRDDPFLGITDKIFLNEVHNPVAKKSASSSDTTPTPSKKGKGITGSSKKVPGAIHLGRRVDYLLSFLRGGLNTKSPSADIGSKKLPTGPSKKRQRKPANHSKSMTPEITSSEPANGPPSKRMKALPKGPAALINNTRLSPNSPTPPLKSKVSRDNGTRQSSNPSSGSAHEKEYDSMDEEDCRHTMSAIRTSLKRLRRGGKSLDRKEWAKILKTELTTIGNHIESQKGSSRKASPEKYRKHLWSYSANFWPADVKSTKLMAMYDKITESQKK

SMILES | Percent Effect [1] [%] | Percent Effect [2] [%] | Percent Effect [3] [%] | Percent Effect [4] [%] | Percent Effect (Trypanosoma cruzi) [%] | Percent Effect [5] [%] | Percent Effect [6] [%] | Percent Effect (Homo sapiens) [%] | Percent Effect [7] [%] | Percent Effect [8] [%] | Percent Effect [9] [%]
Fc1ccc(CN2CCC(c3nccnc3-n3ccnc3)CC2)cc1 | -8.16 | 17.6 | 8.26 | 0.663 | 3.75 | -3.02 | 12.5 | 17.9 | 3.23 | 3.9 | -17.3
CCNS(=O)(=O)c1ccc(C)c(C(=O)N(C)Cc2ccco2)c1 | -2.78 | -4.17 | 4.21 | 0.221 | -1.65 | 0.442 | 13 | -0.366 | -27.4 | -2.56 | 2.86
Cc1cc(OCC(=O)NC(C)c2ccc(N3CCOCC3)cc2)no1 (stereo not given) | -4.84 | 18.2 | -0.141 | 11.2 | 5.61 | -89.7 | 8.15 | -3.73 | 3.23 | 13.6 | -6.7
COc1ncccc1CN1Cc2nnn(C)c2C(COCC2CC2)C1 (stereo not given) | -1.6 | 7.79 | 4.07 | -3.49 | -5.62 | 3.23 | 1.92 | 2.8 | 4.23 | 14.1 | -4.09
NC(=O)c1csc(C(=O)N2CCCCC2Cn2cccn2)c1 (stereo not given) | -5.35 | 13.5 | 1.44 | 6.12 | -0.279 | -3.88 | 0.539 | 16.2 | 5.94 | 13.4 | 1.19
CC(=O)N1CCC(C(=O)N(C)[C@@H]2CCC[C@@H](N3CCCC3)[C@@H]2O)CC1 | -6.98 | 20.3 | -7.25 | -2.3 | 6.13 | -2.09 | 13.4 | 13.2 | 5.38 | 22.1 | -22.6
Cc1cc(C(=O)NCC2COCc3c(C)nnn3C2)no1 (stereo not given) | -6.44 | 2.6 | -3 | 3.99 | -0.295 | -9.65 | 7.65 | -19 | 2.15 | 11.1 | -0.439
O=C(c1ccc[nH]1)N1CCn2cc(Cn3cncn3)nc2C1 | -0.971 | 2.67 | 2.39 | -2.2 | -3.94 | 3.03 | 11.2 | 13.4 | 3.19 | -1.28 | -3.1
CCc1nc2n(n1)CC(NCc1nc(C)ccc1O)CC2 (stereo not given) | -5.74 | 7.89 | 1.61 | 1.6 | 5.16 | -2.37 | 5.85 | -1.01 | 0 | 10.4 | -1.98
COCC(=O)N(C)Cc1cccc(Cl)c1 | -4 | 10.5 | -1.75 | -3.18 | 4.19 | 0 | 2.78 | 4.21 | 1.06 | 13 | -4.61
